# Results: PubChem BioAssay
# “And” between values parts separate entries of the source, which are not always exact repeats. Equal values may be shown once. This is one part of the list. Inconclusive results are not listed. The source made the active and inactive calls.
# Assays:
# PubChem AID 1714 = conditions: HEK293-KCC2 + bumetanide/ouabain, thallium flux FluoZin2; at 10 µM; stronger effect = higher value
# [1] = biological target: Solute carrier family 12 member 5 (Homo sapiens) (UniProt Q9H2X9); test: retest of KCC2 transport modulation, ouabain-free – cell-based, HEK293 KCC2, thallium flux, FluoZin2, secondary assay 2, confirmation (AID 1715;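 active means thallium flux slope more than 3 SD above or below the plate's solvent-only control mean, mostly below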;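 further: raw slope with 0.1% DMSO as baseline and bumetanide as block control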); conditions: HEK293-KCC2, thallium flux FluoZin2 fluorescence; at 10 µM; actives lie on both sides; F/F0 rise rate, 10–20 s post-thallium
# [2] = compound effects on native HEK Tl+ uptake – HEK cells, counterscreen 1, counter-screen for KCC2 modulator project, confirmation (AID 1716;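 active means thallium flux rate significantly above the same plate's solvent-only control wells, beyond their mean plus 3 SD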); conditions: HEK293 parental cells, thallium flux FluoZin2, ouabain; at 10 µM; baseline-ratio fluorescence slope, 10–20 s after thallium
# [3] = native HEK Tl+ uptake effects, second counter-screen – HEK cells, counterscreen 2, counter-screen for KCC2 modulator project, confirmation (AID 1718;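 active means thallium flux slope above the same plate's solvent-control mean plus 3 SD in both duplicate wells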;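 further: run without ouabain in cells lacking the KCC2 cotransporter; slope of fluorescence scaled to its starting value between 10 and 20 s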); conditions: HEK293 parental, thallium flux FluoZin-2 fluorescence slope; at 10 µM
# [4] = inhibitors of TNFa-induced NFkB p65 translocation, primary screen, imaging, HUVEC, MLSMR starter and 10KST1 sets (AID 438;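 active means inhibition above 20% together with a positive visual image hit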;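 further: compound added about 3h40 before a 20 min TNFalpha stimulation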;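 on inhibition: signal is the nuclear over cytoplasmic p65 intensity ratio per well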); conditions: HUVEC TNFa-induced p65 nuclear translocation; cell count: measured here: nuclei count (cytotoxicity indicator), at 2.08 µM; inhibition: at 2 µM, stronger effect = higher value, 0% TNFa-plus-vehicle, 100% no-TNFa wells
# [5] = reduction of polyQ htt aggregates in cells – imaging, exon1htt(103Q)mCFP cells, high-content imaging, primary screen (AID 483;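 active means visual image review flags a hit and inhibition of aggregation exceeds 20%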;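 further: compound exposure lasted 3 days before fixation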;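 on nuclei count: percent of the per-plate median nuclei count of sample wells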); conditions: exon1htt(103Q)mCFP cell line, aggregate imaging, at 2 µM; inhibition of aggregation: stronger effect = higher value; nuclei count: measured here: cell count, toxicity
# [6] = endothelial E-selectin expression blockers – imaging, HUVEC, immunofluorescence, MLSMR starter and 10KST1 sets, primary screen (AID 487;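 active means visually confirmed hit in the image check and inhibition above 20%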;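 on inhibition: signal is fraction of cell area covered by stained E-selectin grains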;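 on nuclei count: 100% = median nuclei count of all wells on the same plate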); conditions: HUVEC TNFalpha-induced E-selectin immunofluorescence imaging, at 2 µM; inhibition: stronger effect = higher value; nuclei count: measured here: cell number, toxicity
# [7] = Primary imaging screen for DUSP6 inhibitors that restore phospho-Erk in transfected HeLa cells, chemical complementation (AID 609;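 active means compounds giving at least 50% inhibition in the cell-based MKP-3 phosphatase rescue imaging test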;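 on inhibition: phospho-Erk level distribution per well compared with pooled transfected vehicle control wells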); conditions: HeLa MKP-3 transfected, phospho-Erk imaging KS statistic, at 10 µM, cells stimulated with TPA for 15 min
# [8] = biological target: Dual specificity protein phosphatase 6 (Homo sapiens) (UniProt Q16828); test: as above; conditions: HeLa MKP-3 transfected, phospho-Erk imaging KS statistic; at 10 µM; stronger effect = higher value; cells stimulated with TPA for 15 min
# [9] = biological target: Voltage-gated potassium channel subunit beta-2 (Rattus norvegicus) (UniProt P62483); test: inhibitors of rat Kvbeta2 reductase activity – biochemical, NADPH fluorescence, primary screen (AID 622;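 active means fluorescence slope higher than the sample average by over 3 SD, cut at about -0.22 in these data, passing the limit was not always enough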;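 further: slope of raw intensity against log time taken from 70 to 1610 s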); conditions: recombinant KvBeta, 4-cyanobenzaldehyde reduction, at 10 µM, stronger effect = higher value
# [10] = biological target: Voltage-gated potassium channel subunit beta-2 (Rattus norvegicus) (UniProt P62483); test: enhancers of rat Kvbeta2 NADPH turnover – biochemical, NADPH fluorescence, primary screen (AID 623;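 active means NADPH fluorescence slope more negative than the mean of all samples by about 3 SD, 99.7% confidence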;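 further: fluorescence intensity change per second fitted from 20 to 320 s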); conditions: Recombinant KvBeta, NADPH fluorescence decrease slope, 10 min; at 10 µM; stronger effect = lower value
# [11] = biological target: Alpha-2C adrenergic receptor (Homo sapiens) (UniProt P18825); test: compounds altering alpha2C-coupled GIRK flux – cell-based, HEK293 alpha2C/GIRK1/2, thallium flux, primary screen (AID 624;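 active means fluorescence slope after compound addition differing from the mean of all screened samples at 99.7% confidence, in either direction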;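 further: slope of fluorescence ratio to pre-addition baseline per second over 15 to 24 s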); conditions: thallium flux BTC fluorescence, at 10 µM, actives lie on both sides
# [12] = loss of swimming-algae plug formation – whole organism, Chlamydomonas reinhardtii, WT vs cilia-less mutant, absorbance, 96-well, primary screen (AID 463189); conditions: Chlamydomonas reinhardtii gravitaxis, OD600 absorbance, 2 days; at 10 µM; stronger effect = higher value;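 further: 0% = wild type cc124 cells in DMSO and 100% = ciliumless bld1 mutant cells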
# [13] = blockers of RIG-like receptor reporter activation – cell-based, Sendai virus stimulus, luciferase, 10K MLSCN set, TLR/RLR signaling modifier project, primary screen (AID 602276;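 active means inhibition at or above 50% at 10 µM; inactive means inhibition below 50%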;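 further: firefly luciferase from ISG56 promoter only with Renilla not read in this screen; 0% = Sendai virus plus DMSO and 100% = medium plus DMSO without virus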); conditions: HEK293 RL24 IRF3 luciferase reporter, at 10 µM, stronger effect = higher value
# [14] = TLR3 IRF3 reporter activation blockers – cell-based, poly I:C stimulus, luciferase, 10K MLSCN set, primary screen (AID 602277;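 active means inhibition of the reporter signal at or above 50%; inactive means inhibition below 50%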); conditions: HEK293-TLR3 RL24 IRF3 luciferase reporter, at 10 µM, stronger effect = higher value
# [15] = biological target: Solute carrier family 12 member 5 (Homo sapiens) (UniProt Q9H2X9); test: modulation of KCC2 thallium flux in HEK cells – cell-based, ouabain, retest, confirmation (AID 1717;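 active means thallium flux slope beyond 3 SD from same-plate DMSO control mean in most replicates, usually higher, sometimes lower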;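 further: slope of initial-normalized fluorescence between seconds 10 and 20 after thallium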); conditions: HEK293-KCC2, thallium flux FluoZin2 fluorescence, at 10 µM, bidirectional: low = inhibitor, high = activator
# [16] = biological target: Solute carrier family 12 member 5 (Homo sapiens) (UniProt Q9H2X9); test: retest of KCC2 transport modulators without sodium – cell-based, HEK293 KCC2, thallium flux, secondary assay, confirmation (AID 1713;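 active means thallium flux slope above the same plate's solvent-only control mean plus 3 SD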); conditions: FluoZin2 fluorescence, at 10 µM, stronger effect = higher value
# [17] = measured here: cell density z-score
# [18] = measured here: nuclear c-Myc green intensity z-score
# [19] = measured here: nuclear pErk red intensity z-score, stronger effect = higher value
# Sequence of Voltage-gated potassium channel subunit beta-2 (Rattus norvegicus) (P62483 whole entry, looked up): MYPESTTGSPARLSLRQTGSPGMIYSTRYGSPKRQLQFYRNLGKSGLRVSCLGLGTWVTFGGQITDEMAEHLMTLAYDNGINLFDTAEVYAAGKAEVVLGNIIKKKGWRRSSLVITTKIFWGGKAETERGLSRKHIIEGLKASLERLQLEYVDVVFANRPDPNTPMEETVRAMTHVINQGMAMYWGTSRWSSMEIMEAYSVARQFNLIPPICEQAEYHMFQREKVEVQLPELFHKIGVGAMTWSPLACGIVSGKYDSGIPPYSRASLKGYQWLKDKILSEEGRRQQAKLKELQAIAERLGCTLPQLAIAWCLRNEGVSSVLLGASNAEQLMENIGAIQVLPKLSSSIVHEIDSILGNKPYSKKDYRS
# Sequence of Dual specificity protein phosphatase 6 (Homo sapiens) (Q16828 whole entry, looked up): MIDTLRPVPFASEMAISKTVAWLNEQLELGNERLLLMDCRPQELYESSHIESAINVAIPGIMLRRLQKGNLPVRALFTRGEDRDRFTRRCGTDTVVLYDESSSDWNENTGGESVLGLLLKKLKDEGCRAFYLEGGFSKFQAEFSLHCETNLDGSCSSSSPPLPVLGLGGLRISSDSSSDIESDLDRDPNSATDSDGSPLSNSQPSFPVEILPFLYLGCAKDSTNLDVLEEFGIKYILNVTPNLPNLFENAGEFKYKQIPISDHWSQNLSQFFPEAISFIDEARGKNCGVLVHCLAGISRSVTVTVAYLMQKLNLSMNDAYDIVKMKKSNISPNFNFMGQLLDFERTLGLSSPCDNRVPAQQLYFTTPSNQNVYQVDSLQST
# Sequence of Solute carrier family 12 member 5 (Homo sapiens) (Q9H2X9 whole entry, looked up): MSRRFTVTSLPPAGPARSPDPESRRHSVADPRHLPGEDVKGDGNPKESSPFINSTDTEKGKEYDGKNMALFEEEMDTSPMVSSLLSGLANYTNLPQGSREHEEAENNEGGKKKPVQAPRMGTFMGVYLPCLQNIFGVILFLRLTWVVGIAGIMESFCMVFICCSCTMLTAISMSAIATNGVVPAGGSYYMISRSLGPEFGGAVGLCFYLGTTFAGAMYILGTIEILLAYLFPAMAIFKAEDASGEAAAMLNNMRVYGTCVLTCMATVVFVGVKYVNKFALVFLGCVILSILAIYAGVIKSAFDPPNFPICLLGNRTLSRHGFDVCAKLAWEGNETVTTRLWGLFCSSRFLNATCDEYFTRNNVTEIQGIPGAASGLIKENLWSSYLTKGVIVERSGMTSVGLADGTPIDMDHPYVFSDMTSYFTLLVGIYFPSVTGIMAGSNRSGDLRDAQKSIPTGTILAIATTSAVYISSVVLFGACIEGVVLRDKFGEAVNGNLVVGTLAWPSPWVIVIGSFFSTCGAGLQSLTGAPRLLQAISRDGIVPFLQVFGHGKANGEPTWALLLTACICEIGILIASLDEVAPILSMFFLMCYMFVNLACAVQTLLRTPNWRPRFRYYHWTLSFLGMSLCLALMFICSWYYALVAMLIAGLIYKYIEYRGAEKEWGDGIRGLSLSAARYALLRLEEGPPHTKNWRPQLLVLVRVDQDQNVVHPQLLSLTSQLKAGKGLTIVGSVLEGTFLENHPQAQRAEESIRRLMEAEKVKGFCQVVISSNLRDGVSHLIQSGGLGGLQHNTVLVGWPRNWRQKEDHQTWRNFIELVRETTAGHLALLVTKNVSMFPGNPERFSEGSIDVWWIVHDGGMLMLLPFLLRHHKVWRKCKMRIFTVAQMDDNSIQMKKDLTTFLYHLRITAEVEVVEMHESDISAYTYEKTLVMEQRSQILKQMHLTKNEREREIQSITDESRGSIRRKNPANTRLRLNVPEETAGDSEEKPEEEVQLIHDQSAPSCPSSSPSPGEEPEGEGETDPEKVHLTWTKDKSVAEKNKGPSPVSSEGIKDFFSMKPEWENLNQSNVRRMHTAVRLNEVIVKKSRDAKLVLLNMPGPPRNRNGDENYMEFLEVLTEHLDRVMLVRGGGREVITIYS
# Sequence of Alpha-2C adrenergic receptor (Homo sapiens) (P18825 whole entry, looked up): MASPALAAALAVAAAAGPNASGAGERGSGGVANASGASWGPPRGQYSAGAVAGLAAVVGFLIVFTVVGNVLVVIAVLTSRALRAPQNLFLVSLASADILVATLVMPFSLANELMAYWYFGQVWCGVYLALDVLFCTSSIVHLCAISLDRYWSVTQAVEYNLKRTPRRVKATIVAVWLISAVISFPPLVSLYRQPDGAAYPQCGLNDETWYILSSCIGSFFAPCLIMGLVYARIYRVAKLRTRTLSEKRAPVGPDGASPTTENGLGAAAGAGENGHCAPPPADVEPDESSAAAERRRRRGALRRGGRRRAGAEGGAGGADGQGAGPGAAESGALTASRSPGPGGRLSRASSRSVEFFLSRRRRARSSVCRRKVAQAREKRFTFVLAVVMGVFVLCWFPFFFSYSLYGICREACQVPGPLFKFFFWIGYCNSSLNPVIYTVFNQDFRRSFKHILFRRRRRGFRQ
smiles,measurement,setting,value
C/C(=C\C(=O)c1ccc(Br)cc1)N1CCCCC1,normalized thallium flux,PubChem AID 1714,0.0396 (active)
same,normalized thallium flux,[1],0.0283 (inactive)
same,thallium flux rate (normalised fluorescence),[2],0.0152 (active)
same,thallium flux slope,[3],0.0111 (active)
CCN(CC)CCN1C(=O)C(O)=C(C(=O)c2ccco2)C1c1ccccn1 (stereo unspecified),cell count,[4],439
same,inhibition,[4],-6.3% (inactive)
same,inhibition of aggregation,[5],16.5% (inactive)
same,nuclei count,[5],89.2%
same,inhibition,[6],-87.6% (inactive)
same,nuclei count,[6],123%
same,z-score,[7]; [17],0.101
same,z-score,[7]; [18],-1.41
same,z-score,[7]; [19],0.388
same,inhibition,[8],3.5% (inactive)
same,fluorescence slope,[9],-0.431 (inactive)
same,NADPH fluorescence slope,[10],-0.000163 (inactive)
same,slope,[11],0.005 (inactive)
same,inhibition,[12],14.9% (inactive)
same,inhibition,[13],15.6% (inactive)
same,inhibition,[14],18.9% (inactive)
N#Cc1c(-c2ccc(Cl)cc2)c2c([nH]c1=S)CCCC2,normalized thallium flux,PubChem AID 1714,0.0281 (active)
same,normalized thallium flux,[1],0.0403 (active)
same,thallium flux rate (normalised fluorescence),[2],0.0184 (active)
same,"raw Tl+ flux slope (below DMSO = inhibition, above = activation)",[15],0.0302 (active)
same,thallium flux slope,[3],0.0192 (active)
CCN(CC)C(=O)c1ccc(O)c(OC)c1,cell count,[4],502
same,inhibition,[4],-11.1% (inactive)
same,inhibition of aggregation,[5],8.7% (inactive)
same,nuclei count,[5],92.4%
same,inhibition,[6],-54.9% (inactive)
same,nuclei count,[6],125%
same,z-score,[7]; [17],0.597
same,z-score,[7]; [18],0.258
same,z-score,[7]; [19],-0.513
same,inhibition,[8],8% (inactive)
same,fluorescence slope,[9],-0.5 (inactive)
same,NADPH fluorescence slope,[10],-7.4e-05 (inactive)
same,slope,[11],0.00537 (inactive)
same,inhibition,[12],4.81% (inactive) and 9.44% (inactive)
same,inhibition,[13],-6.3% (inactive)
same,inhibition,[14],27.6% (inactive)
CCN(CC)CCNC(=O)c1ccc(NC(C)=O)cc1,cell count,[4],497
same,inhibition,[4],-5.5% (inactive)
same,inhibition of aggregation,[5],-5.6% (inactive)
same,nuclei count,[5],94.5%
same,inhibition,[6],15.6% (inactive)
same,nuclei count,[6],104%
same,z-score,[7]; [17],-0.982
same,z-score,[7]; [18],0.436
same,z-score,[7]; [19],0.661
same,inhibition,[8],5.79% (inactive)
same,fluorescence slope,[9],-0.442 (inactive)
same,NADPH fluorescence slope,[10],-5.7e-05 (inactive)
same,slope,[11],0.00544 (inactive)
same,inhibition,[12],-7.67% (inactive) and -9.65% (inactive)
same,inhibition,[13],12.9% (inactive)
same,inhibition,[14],42.8% (inactive)
Cc1cccc(COc2ccc(/C(O)=C3\C(=O)C(=O)N(CCN(C)C)C3c3ccncc3)cc2)c1 (stereo unspecified),cell count,[4],526
same,inhibition,[4],3.2% (inactive)
same,inhibition of aggregation,[5],-20.7% (inactive)
same,nuclei count,[5],106%
same,inhibition,[6],-20.5% (inactive)
same,nuclei count,[6],126%
same,z-score,[7]; [17],-1.17
same,z-score,[7]; [18],0.707
same,z-score,[7]; [19],-0.252
same,inhibition,[8],-1.75% (inactive)
same,fluorescence slope,[9],-0.434 (inactive)
same,NADPH fluorescence slope,[10],-0.000161 (inactive)
same,slope,[11],0.00578 (inactive)
same,inhibition,[12],-10.1% (inactive)
same,inhibition,[13],9.07% (inactive)
same,inhibition,[14],4.16% (inactive)
O=C(Nc1ccccc1F)C1C2C=CC3(O2)C1C(=O)N(c1cccnc1)C3C(=O)NC1CCCCC1 (stereo unspecified),normalized thallium flux,PubChem AID 1714,0.00547 (active)
same,normalized thallium flux,[1],0.0222 (active)
same,"raw Tl+ flux slope (below DMSO = inhibition, above = activation)",[15],0.0131 (active)
same,thallium flux slope,[3],0.0108 (inactive)
Cc1ccc(C(=O)NC(=S)Nc2ccccc2C)cc1,normalized thallium flux,PubChem AID 1714,0.0441 (active)
same,normalized thallium flux,[1],0.0421 (active)
same,thallium flux rate (normalised fluorescence),[2],0.0432 (active)
same,"raw Tl+ flux slope (below DMSO = inhibition, above = activation)",[15],0.0453 (active)
same,thallium flux slope,[3],0.0284 (active)
CCCC(=O)N1c2ccccc2NC2=C(C(=O)CCC2)C1c1ccc(F)cc1 (stereo unspecified),cell count,[4],593
same,inhibition,[4],-9.6% (inactive)
same,inhibition of aggregation,[5],3.9% (inactive)
same,nuclei count,[5],124%
same,inhibition,[6],-94.4% (inactive)
same,nuclei count,[6],123%
same,fluorescence slope,[9],-0.574 (inactive)
same,NADPH fluorescence slope,[10],-1.5e-05 (inactive)
same,slope,[11],0.0063 (inactive)
same,normalised thallium flux (F/F0 slope),[16],0.0086 (inactive)
same,normalized thallium flux,[1],0.0312 (inactive)
same,thallium flux rate (normalised fluorescence),[2],0.0072 (inactive)
same,"raw Tl+ flux slope (below DMSO = inhibition, above = activation)",[15],0.0212 (inactive)
same,inhibition,[13],8.4% (inactive)
same,inhibition,[14],23.4% (inactive)
Cc1sc2ncnc(Sc3nc4ccccc4s3)c2c1C,normalised thallium flux (F/F0 slope),[16],0.0102 (inactive)
same,normalized thallium flux,[1],0.0292 (inactive)
same,thallium flux rate (normalised fluorescence),[2],0.00801 (inactive)
same,thallium flux slope,[3],0.0107 (inactive)
Cc1[nH]n(-c2ccccc2)c(=O)c1N=Nc1ccccc1C(=O)N1CCCCC1,normalized thallium flux,PubChem AID 1714,0.0338 (active)
same,normalized thallium flux,[1],0.03 (inactive)
same,thallium flux rate (normalised fluorescence),[2],0.0142 (active)
same,"raw Tl+ flux slope (below DMSO = inhibition, above = activation)",[15],0.0253 (active)
C/C(=N\NC(=S)NC1CCCCC1)c1ccc(C)o1,normalized thallium flux,PubChem AID 1714,0.0335 (active)
same,normalized thallium flux,[1],0.0359 (inactive)
same,thallium flux rate (normalised fluorescence),[2],0.017 (active)
same,"raw Tl+ flux slope (below DMSO = inhibition, above = activation)",[15],0.0406 (active)
CCC1CCCCN1c1nc(-c2ccncc2)nc2ccccc12 (stereo unspecified),cell count,[4],503
same,inhibition,[4],0.5% (inactive)
same,inhibition of aggregation,[5],7.3% (inactive)
same,nuclei count,[5],91.9%
same,inhibition,[6],12.1% (inactive)
same,nuclei count,[6],126%
same,z-score,[7]; [17],1.04
same,z-score,[7]; [18],-0.92
same,z-score,[7]; [19],0.299
same,inhibition,[8],14% (inactive)
same,fluorescence slope,[9],-0.391 (inactive)
same,NADPH fluorescence slope,[10],-0.000148 (inactive)
same,slope,[11],0.00736 (inactive)
same,inhibition,[12],132% (active)
same,inhibition,[13],24.2% (inactive)
same,inhibition,[14],30.3% (inactive)
NC(N)=NC(=O)c1nc(Cl)c(N)nc1N,cell count,[4],517
same,inhibition,[4],-4.2% (inactive)
same,inhibition of aggregation,[5],-1.5% (inactive)
same,nuclei count,[5],103%
same,inhibition,[6],-76.7% (inactive)
same,nuclei count,[6],114%
same,z-score,[7]; [17],2.22
same,z-score,[7]; [18],-1.45
same,z-score,[7]; [19],-1.51
same,inhibition,[8],30.1% (inactive)
same,fluorescence slope,[9],-0.443 (inactive)
same,NADPH fluorescence slope,[10],-7.2e-05 (inactive)
same,slope,[11],0.00564 (inactive)
same,inhibition,[12],4.19% (inactive) and 21.2% (inactive)
same,inhibition,[13],15.9% (inactive)
same,inhibition,[14],42% (inactive)
